# Laboratory results from PubChem BioAssay.
# Activity calls are given as the source filed them. Unless noted, how the calls were made is not given here.
# Columns and labels:
# [1] = compounds binding Alexa647 anti-His antibody – biochemical, small-molecule microarray, 635 nm fluorescence, artefact control for SMM control protein annotation, primary screen (AID 1128); conditions: higher = more signal;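 further: score merges feature fluorescence with signal-to-noise for each printed compound spot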
# [2] = test system: Human papillomavirus type 1a E7 protein (residues 1-88); experiment: HPV1a E7 small-molecule binders, primary screen, biochemical, small-molecule microarray, residues 1-88, 635 nm (AID 1129); conditions: small-molecule microarray binding, fluorescence 635 nm; higher = more signal
# [3] = target: Focal adhesion kinase 1 (Homo sapiens) (UniProt Q05397); experiment: PTK2 protein binding on printed compound slides – biochemical, small-molecule microarray, 635/667 nm fluorescence, BSA, DTT, primary screen (AID 1130); conditions: 635 nm fluorescence, higher = more signal;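 further: composite of spot emission at 667 nm and signal to noise over triplicate slides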
# [4] = test system: Fibrinogen (Alexa647-labelled); experiment: Alexa647-fibrinogen binding to printed small molecules – biochemical, small-molecule microarray, 635/667 nm fluorescence, artefact control for SMM control-protein annotation, profiling panel (AID 1131); conditions: fibrinogen-A647 binding fluorescence, higher = more signal;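 further: z-score merges 667 nm fluorescence with per-spot signal-to-noise over triplicate slides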
# [5] = target: Follistatin (Homo sapiens) (UniProt P19883); experiment: FST protein binding to printed compounds – biochemical, small-molecule microarray, 635/667 nm fluorescence, primary screen (AID 1132); conditions: 635 nm fluorescence, higher = more signal
# [6] = target: Fibroblast growth factor 2 (Homo sapiens) (UniProt P09038); experiment: basic fibroblast growth factor binding to printed compounds – biochemical, small-molecule microarray, 635/667 nm fluorescence, primary screen (AID 1133); conditions: FGF2, fluorescence 635/667, higher = more signal
# [7] = JC-1 mitochondrial potential readout, lung cancer cells – cell-based, A549, JC-1 fluorescence, basal, 24 h, 100 nL, profiling panel (AID 1138); conditions: higher = more signal;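 further: A549 lung adenocarcinoma cells under basal conditions with no added stimulus; test concentration not given here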
# Lefty1 = Lefty1 protein binding to printed compounds – biochemical, small-molecule microarray, 635/667 nm fluorescence, primary screen (AID 1139); conditions: fluorescence 635/667, higher = more signal
# [8] = test system: wheat germ agglutinin (Triticum aestivum), Alexa647-labelled; experiment: Alexa647-WGA lectin binding to printed small molecules – biochemical, small-molecule microarray, 635/667 nm fluorescence, artefact control for SMM control-protein annotation, profiling panel (AID 1140); conditions: WGA-A647 binding, 635 nm fluorescence, higher = more signal;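 further: score merges 667 nm feature emission with signal to noise over triplicate slides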
# [9] = target: Luciferin 4-monooxygenase (Photinus pyralis) (UniProt P08659); experiment: inhibition of purified Photinus pyralis luciferase – biochemical, luminescence, purified enzyme, 2006 set, primary screen (AID 1141); conditions: purified firefly luciferase, SteadyGlo luminescence, 30 min; higher = more signal, called active from +8 up or from −8 down;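 further: cell-free assay with purified firefly luciferase at 100 ng per well in PBS; test concentration not given here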
# [10] = test system: Wnt5a (protein binding on small-molecule microarray); experiment: small molecules binding Wnt5a protein – biophysical, small-molecule microarray, 635/667 nm fluorescence, primary screen (AID 1142); conditions: 635 nm fluorescence, higher = more signal;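 further: fluorescence read at 667 nm with signal to noise per printed feature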
# [11] = ATP-based viability of Huh7 replicon cells – cell-based, CellTiter-Glo luminescence, basal, 48 h, cytotoxicity control for HCV replication inhibitor project, primary screen (AID 1143); conditions: higher = more signal, called active from +8 up or from −8 down;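 further: Huh7 hepatoma cells carrying a hepatitis C replication reporter with no stimulus; test concentration not given here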
# [12] = Pseudomonas biofilm growth suppression – PAO1 strain, BacTiter-Glo luminescence, LB-PBS, primary screen (AID 1144); conditions: P. aeruginosa PAO1 biofilm, 12 h, higher = more signal
# [13] = basal CRE-LacZ reporter activity in PC12 – cell-based, unstimulated, primary screen (AID 1145); conditions: no forskolin, luminescence, 4.5 h, higher = more signal, called active from +8 up or from −8 down
# [14] = forskolin-driven CRE-LacZ activity in PC12 – cell-based, CRE-LacZ reporter, forskolin-stimulated, primary screen (AID 1146); conditions: luminescence, 4.5 h, higher = more signal, called active from +8 up or from −8 down;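 further: PC12 cells with 6xCRE LacZ reporter stimulated by forskolin 10 µM; beta-galactosidase reporter signal reflecting CREB driven transcription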
# [15] = target: Streptavidin (Streptomyces avidinii) (UniProt P22629); experiment: compounds binding control protein streptavidin – biophysical, small-molecule microarray, 635/667 nm fluorescence, artefact control for SMM compound annotation, primary screen (AID 1147); conditions: higher = more signal;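 further: signal reflects streptavidin binding to arrayed compounds as a control protein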
# [16] = probe aInhba binding on compound microarray – biochemical, small-molecule microarray, 635/667 nm fluorescence, primary screen (AID 1148); conditions: higher = more signal;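 further: score merges 667nm spot fluorescence with signal-to-noise for antibody binding to printed compounds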
# Torsin-1A (Homo sapiens) [17] = target: Torsin-1A (Homo sapiens) (UniProt O14656); experiment: TOR1A wild-type binding on microarray – cell lysate, small-molecule microarray, lysate, 635/667 nm, primary screen (AID 1149); conditions: COS7 hTOR1A-WT lysate, 635 nm fluorescence, higher = more signal
# Torsin-1A (Homo sapiens) [18] = target: Torsin-1A (Homo sapiens) (UniProt O14656); experiment: torsin A mutant lysate binding on microarrays – cell lysate, small-molecule microarray, COS7 lysate, 635/667 nm fluorescence, primary screen (AID 1150); conditions: COS7 hTOR1A mutant lysate, 635 nm fluorescence, higher = more signal;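 further: score pools 667 nm emission and signal to noise measuring lysate protein binding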
# [19] = test system: Sonic hedgehog protein (Shh); experiment: Sonic hedgehog microarray binding compounds – biochemical, small-molecule microarray, 635/667 nm fluorescence, primary screen (AID 1151); conditions: 635 nm fluorescence, higher = more signal;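 further: Shh protein binding to compounds spotted on small-molecule microarray slides; score combines spot fluorescence intensity with signal-to-noise across triplicate slides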
# Fibroblast growth factor 2 (Homo sapiens), sequence (P09038 whole entry, looked up): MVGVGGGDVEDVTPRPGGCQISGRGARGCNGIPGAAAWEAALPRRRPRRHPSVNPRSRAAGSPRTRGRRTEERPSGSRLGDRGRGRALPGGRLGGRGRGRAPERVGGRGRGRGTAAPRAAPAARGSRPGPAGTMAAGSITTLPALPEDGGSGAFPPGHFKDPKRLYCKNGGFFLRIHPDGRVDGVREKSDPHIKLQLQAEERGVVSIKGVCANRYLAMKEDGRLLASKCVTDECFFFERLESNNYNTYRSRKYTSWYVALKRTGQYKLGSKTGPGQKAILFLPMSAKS
# Focal adhesion kinase 1 (Homo sapiens), sequence (Q05397 whole entry, looked up): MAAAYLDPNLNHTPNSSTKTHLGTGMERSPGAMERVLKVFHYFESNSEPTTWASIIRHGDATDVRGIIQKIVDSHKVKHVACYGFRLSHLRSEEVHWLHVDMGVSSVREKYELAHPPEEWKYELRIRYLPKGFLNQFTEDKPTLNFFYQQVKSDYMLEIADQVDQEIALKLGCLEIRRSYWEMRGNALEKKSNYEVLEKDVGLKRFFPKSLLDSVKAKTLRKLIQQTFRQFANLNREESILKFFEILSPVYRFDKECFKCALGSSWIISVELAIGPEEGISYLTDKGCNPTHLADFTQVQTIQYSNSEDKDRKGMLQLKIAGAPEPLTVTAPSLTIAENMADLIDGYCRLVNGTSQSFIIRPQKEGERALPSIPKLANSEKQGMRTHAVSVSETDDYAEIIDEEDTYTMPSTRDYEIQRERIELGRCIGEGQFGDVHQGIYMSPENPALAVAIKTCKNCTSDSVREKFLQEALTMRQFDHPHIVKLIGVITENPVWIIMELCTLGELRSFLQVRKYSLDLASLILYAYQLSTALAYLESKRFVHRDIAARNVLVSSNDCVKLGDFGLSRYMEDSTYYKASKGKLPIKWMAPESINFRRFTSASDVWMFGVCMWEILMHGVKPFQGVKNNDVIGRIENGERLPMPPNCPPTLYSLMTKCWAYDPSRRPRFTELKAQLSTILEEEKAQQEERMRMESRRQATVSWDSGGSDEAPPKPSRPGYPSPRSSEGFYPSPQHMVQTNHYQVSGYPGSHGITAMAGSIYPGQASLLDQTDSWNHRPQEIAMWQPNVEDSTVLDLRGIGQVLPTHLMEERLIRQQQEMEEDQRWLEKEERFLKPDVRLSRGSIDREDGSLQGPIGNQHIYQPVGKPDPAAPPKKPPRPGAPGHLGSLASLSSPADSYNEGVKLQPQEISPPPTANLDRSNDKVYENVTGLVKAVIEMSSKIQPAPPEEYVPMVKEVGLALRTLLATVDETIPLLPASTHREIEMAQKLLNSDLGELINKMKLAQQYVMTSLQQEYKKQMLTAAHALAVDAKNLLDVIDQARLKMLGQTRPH
# Luciferin 4-monooxygenase (Photinus pyralis), sequence (P08659 whole entry, looked up): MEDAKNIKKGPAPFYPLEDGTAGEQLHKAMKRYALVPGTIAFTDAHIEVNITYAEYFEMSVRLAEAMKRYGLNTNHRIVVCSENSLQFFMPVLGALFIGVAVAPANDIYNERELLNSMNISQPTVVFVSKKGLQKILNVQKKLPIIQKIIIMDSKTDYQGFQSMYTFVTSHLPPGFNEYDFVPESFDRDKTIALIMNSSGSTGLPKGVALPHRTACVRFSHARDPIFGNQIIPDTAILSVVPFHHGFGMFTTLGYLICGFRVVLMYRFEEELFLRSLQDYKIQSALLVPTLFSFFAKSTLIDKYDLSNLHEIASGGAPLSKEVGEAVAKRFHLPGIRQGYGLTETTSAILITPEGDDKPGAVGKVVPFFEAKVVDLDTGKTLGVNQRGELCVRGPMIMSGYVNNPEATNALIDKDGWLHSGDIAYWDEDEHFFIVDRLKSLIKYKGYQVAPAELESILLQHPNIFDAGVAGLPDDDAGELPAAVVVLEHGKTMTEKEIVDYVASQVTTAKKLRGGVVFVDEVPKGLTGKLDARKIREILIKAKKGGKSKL
# Torsin-1A (Homo sapiens), sequence (O14656 whole entry, looked up): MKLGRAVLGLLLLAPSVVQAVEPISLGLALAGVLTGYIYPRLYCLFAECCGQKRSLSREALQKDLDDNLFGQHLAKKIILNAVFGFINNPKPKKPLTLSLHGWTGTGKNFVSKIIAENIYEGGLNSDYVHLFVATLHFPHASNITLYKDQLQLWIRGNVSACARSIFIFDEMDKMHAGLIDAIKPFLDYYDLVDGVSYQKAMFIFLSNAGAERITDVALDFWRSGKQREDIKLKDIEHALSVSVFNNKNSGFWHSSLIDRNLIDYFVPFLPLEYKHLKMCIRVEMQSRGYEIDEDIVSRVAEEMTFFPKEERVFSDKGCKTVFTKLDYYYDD
# Follistatin (Homo sapiens), sequence (P19883 whole entry, looked up): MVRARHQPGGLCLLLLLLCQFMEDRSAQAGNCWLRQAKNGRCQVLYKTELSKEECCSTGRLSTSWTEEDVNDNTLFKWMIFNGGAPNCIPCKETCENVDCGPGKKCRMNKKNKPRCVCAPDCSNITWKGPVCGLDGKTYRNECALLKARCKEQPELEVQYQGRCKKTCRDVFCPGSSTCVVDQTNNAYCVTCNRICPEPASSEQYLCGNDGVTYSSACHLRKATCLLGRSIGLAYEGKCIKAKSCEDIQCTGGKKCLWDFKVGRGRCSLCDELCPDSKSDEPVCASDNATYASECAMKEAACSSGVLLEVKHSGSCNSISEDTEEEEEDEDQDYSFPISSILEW
# Streptavidin (Streptomyces avidinii), sequence (P22629 whole entry, looked up): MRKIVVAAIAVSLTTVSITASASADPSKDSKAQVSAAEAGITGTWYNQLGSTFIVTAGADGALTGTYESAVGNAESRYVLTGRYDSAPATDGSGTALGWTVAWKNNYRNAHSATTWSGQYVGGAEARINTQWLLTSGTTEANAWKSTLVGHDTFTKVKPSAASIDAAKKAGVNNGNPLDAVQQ
Structure (SMILES),composite z-score [1],composite z-score [2],composite z-score [3],composite z-score [4],composite z-score [5],composite z-score [6],z-score [7],composite z-score (Lefty1),composite z-score [8],z-score [9],composite z-score [10],z-score [11],z-score [12],z-score [13],z-score [14],composite z-score [15],composite z-score [16],composite z-score (Torsin-1A (Homo sapiens) [17]),composite z-score (Torsin-1A (Homo sapiens) [18]),composite z-score [19]
O=C1OCC=C[C@H]2OC34C=CCN(Cn5nnc6ccccc65)C(=O)[C@H]3N(CCCCCCO)C(=O)[C@@H]4[C@@H]12 (stereo not given in full),1.42,-0.238,0.058,-1.49,-0.982,-0.525,0.421,-0.835,-0.544,-0.283 (inactive),-0.277,0.205 (inactive),1.16 (inactive),0.0484 (inactive),-0.116 (inactive),-0.701,0.111,-0.494,-0.416,-0.104
CN1C2C=C(CCCO)C(C3C(=O)N(C(N)=O)C(=O)C32)C1c1cccs1 (stereo not given),0.738,0.151,-0.111,-0.451,0.044,-0.22,-0.405,0.38,-0.303,-0.655 (inactive),2.03,0.148 (inactive),0.628 (inactive),-1.09 (inactive),-0.23 (inactive),0.0783,-0.0963,0.21,0.429,0.279
COc1cc(OC)c(C(O)C2C=CC3C(=O)N(c4ccccc4)C(=O)C3N2Nc2ccc(C#N)cc2)cc1Br (stereo not given),1.36,1.02,0.707,0.674,1.22,0.217,0.658,-0.129,1.13,0.289 (inactive),0.507,0.411 (inactive),-0.245 (inactive),2.17 (inactive),-0.475 (inactive),1.9,0.451,0.367,0.99,-0.186
COC(=O)C(CC#Cc1ccc2c(c1)[C@]1(C(=O)N2)[C@H](C(=O)O)[C@H]2C(=O)O[C@H](c3ccccc3)[C@H](c3ccccc3)N2[C@@H]1c1ccccc1OCCO)C(=O)OC,2.8,1.24,0.712,0.95,1.18,0.838,-1.01,0.976,1.18,-3.09 (inactive),0.193,-1.66 (inactive),-0.292 (inactive),0.899 (inactive),2.92 (inactive),0.678,0.36,1.04,0.829,1.41
CN(C)CCCNC(=O)[C@@H]1c2ccccc2C(=O)N(CC23CC4CC(CC(C4)C2)C3)[C@H]1c1ccc(CO)cc1,2.44,1.27,0.0169,0.954,1.21,0.788,1.36,1.26,0.665,0.717 (inactive),0.528,-4.72 (inactive),-0.465 (inactive),-0.322 (inactive),-0.0221 (inactive),1.12,0.016,0.954,0.808,1.5
